# Laboratory results from PubChem BioAssay AID1159580 (chemical genetic matrix, 2015).
# Where “and” joins values, the source holds several entries; their conditions need not be identical. Identical values can stand only once. In all, about 5,500 compounds went through this assay and about 2,000 (36%) were called active. Inconclusive results (about 18%) are left out. Some of the results follow. Values without a mark were called inactive. No stated cut-off is given here; in the data, active means normalized growth mostly below about 0.91 (no sharp cut-off); inconclusive means no clear call, values can overlap the other calls; inactive means mostly above about 0.92.
# Assay: chemical genetic growth profiling, strain panel (AID 1159580);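 further: tested at 20 µM; growth read once vehicle control cultures reached saturation at 30 °C; 1 = growth at the plate median or of vehicle wells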
# Details: S. cerevisiae deletion strains, growth OD
smiles,measurement,setting,value
C=CC1=C(C)/C(=C/c2[nH]c(Cc3[nH]c(/C=C4\NC(=O)C(C)=C4C=C)c(C)c3CCC(=O)O)c(CCC(=O)O)c2C)NC1=O,normalized growth,"locus YAL013W, strain DEP1, stronger effect = lower value",1.02
same,normalized growth,"locus YAL021C, strain ccr4, stronger effect = lower value",0.949
same,normalized growth,"locus YAL026C, strain drs2, stronger effect = lower value",0.982
same,normalized growth,"locus YAL030W, strain snc1, stronger effect = lower value",0.996
same,normalized growth,"locus YBL061C, strain skt5, stronger effect = lower value",0.993
same,normalized growth,"locus YBR009C, strain hhf1, stronger effect = lower value",1.03
same,normalized growth,"locus YBR021W, strain FUR4, stronger effect = lower value",1.02
same,normalized growth,"locus YBR023C, strain chs3, stronger effect = lower value",0.993
same,normalized growth,"locus YBR171W, strain sec66, stronger effect = lower value",0.982
same,normalized growth,"locus YBR229C, strain ROT2, stronger effect = lower value",1.01
same,normalized growth,"locus YBR231C, strain swc5, stronger effect = lower value",1
same,normalized growth,"locus YBR279W, strain paf1, stronger effect = lower value",0.995
same,normalized growth,"locus YCL011C, strain gbp2, stronger effect = lower value",0.984
same,normalized growth,"locus YCL016C, strain dcc1, stronger effect = lower value",0.994
same,normalized growth,"locus YCL029C, strain bik1, stronger effect = lower value",1.02
same,normalized growth,"locus YCL061C, strain MRC1, stronger effect = lower value",0.978
same,normalized growth,"locus YCL069W, strain vba3, stronger effect = lower value",0.986
same,normalized growth,"locus YCR088W, strain abp1, stronger effect = lower value",0.98
same,normalized growth,"locus YDL005C, strain med2, stronger effect = lower value",0.981
same,normalized growth,"locus YDL035C, strain GPR1, stronger effect = lower value",1.02
same,normalized growth,"locus YDL040C, strain nat1, stronger effect = lower value",0.979
same,normalized growth,"locus YDL074C, strain BRE1, stronger effect = lower value",1.03
same,normalized growth,"locus YDL101C, strain DUN1, stronger effect = lower value",1.01
same,normalized growth,"locus YDL134C, strain PPH21, stronger effect = lower value",1.02
same,normalized growth,"locus YDL185W, strain tfp1, stronger effect = lower value",1.01
same,normalized growth,"locus YDL192W, strain arf1, stronger effect = lower value",1.02
same,normalized growth,"locus YDR001C, strain nth1, stronger effect = lower value",0.979
same,normalized growth,"locus YDR069C, strain doa4, stronger effect = lower value",0.998
same,normalized growth,"locus YDR101C, strain arx1, stronger effect = lower value",1.03
same,normalized growth,"locus YDR137W, strain rgp1, stronger effect = lower value",0.931
same,normalized growth,"locus YDR159W, strain sac3, stronger effect = lower value",1.02
same,normalized growth,"locus YDR162C, strain NBP2, stronger effect = lower value",1.04
same,normalized growth,"locus YDR195W, strain ref2",0.992
same,normalized growth,"locus YDR297W, strain sur2, stronger effect = lower value",0.978
same,normalized growth,"locus YDR318W, strain mcm21, stronger effect = lower value",1.02
same,normalized growth,"locus YDR334W, strain swr1, stronger effect = lower value",0.955
same,normalized growth,"locus YDR335W, strain msn5, stronger effect = lower value",0.974
same,normalized growth,"locus YDR388W, stronger effect = lower value",1.02
same,normalized growth,"locus YDR392W, strain spt3, stronger effect = lower value",0.916
same,normalized growth,"locus YDR502C, strain sam2, stronger effect = lower value",1
same,normalized growth,"locus YEL003W, strain gim4, stronger effect = lower value",0.981
same,normalized growth,"locus YEL037C, strain rad23, stronger effect = lower value",0.984
same,normalized growth,"locus YEL061C, strain CIN8 (second series), stronger effect = lower value",0.989
same,normalized growth,"locus YEL061C, strain CIN8, stronger effect = lower value",1
same,normalized growth,"locus YER015W, strain faa2, stronger effect = lower value",0.99
same,normalized growth,"locus YER016W, strain bim1, stronger effect = lower value",0.992
same,normalized growth,"locus YER110C, stronger effect = lower value",1.01
same,normalized growth,"locus YER111C, strain swi4, stronger effect = lower value",1
same,normalized growth,"locus YER155C, strain BEM2 (second series), stronger effect = lower value",1.02
same,normalized growth,"locus YER155C, strain BEM2, stronger effect = lower value",1.01
same,normalized growth,"locus YER167W, strain BCK2, stronger effect = lower value",1.01
same,normalized growth,"locus YFR010W, strain ubp6, stronger effect = lower value",0.985
same,normalized growth,"locus YGL078C, strain dbp3, stronger effect = lower value",1.04
same,normalized growth,"locus YGL086W, strain mad1, stronger effect = lower value",1.03
same,normalized growth,"locus YGL167C, strain pmr1, stronger effect = lower value",0.995
same,normalized growth,"locus YGL173C, strain kem1, stronger effect = lower value",0.975
same,normalized growth,"locus YGL227W, strain vid30, stronger effect = lower value",0.994
same,normalized growth,"locus YGL240W, strain doc1, stronger effect = lower value",1.02
same,normalized growth,"locus YGL248W, strain PDE1, stronger effect = lower value",1.02
same,normalized growth,"locus YGL253W, strain hxk2, stronger effect = lower value",1.01
same,normalized growth,"locus YGR078C, strain PAC10, stronger effect = lower value",1
same,normalized growth,"locus YGR135W, strain pre9, stronger effect = lower value",0.993
same,normalized growth,"locus YGR252W, strain gcn5, stronger effect = lower value",0.99
same,normalized growth,"locus YHR013C, strain ard1, stronger effect = lower value",0.97
same,normalized growth,"locus YHR027C, strain rpn1, stronger effect = lower value",0.987
same,normalized growth,"locus YHR030C, strain SLT2, stronger effect = lower value",1.01 and 1.03
same,normalized growth,"locus YHR079C, strain IRE1 (second series), stronger effect = lower value",1.01
same,normalized growth,"locus YHR079C, strain IRE1, stronger effect = lower value",1.04
same,normalized growth,"locus YHR094C, strain hxt1, stronger effect = lower value",1.01
same,normalized growth,"locus YHR129C, strain ARP1, stronger effect = lower value",1
same,normalized growth,"locus YHR142W, strain chs7, stronger effect = lower value",0.932
same,normalized growth,"locus YHR200W, strain rpn10, stronger effect = lower value",1.02
same,normalized growth,"locus YIL066C, strain RNR3, stronger effect = lower value",1.02
same,normalized growth,"locus YIL073C, strain SPO22, stronger effect = lower value",1.15
same,normalized growth,"locus YIL125W, strain kgd1, stronger effect = lower value",1.05
same,normalized growth,"locus YIR030C, strain dcg1, stronger effect = lower value",1.02
same,normalized growth,"locus YJL092W, strain hpr5, stronger effect = lower value",0.961
same,normalized growth,"locus YJL095W, strain BCK1 (second series), stronger effect = lower value",0.994
same,normalized growth,"locus YJL095W, strain BCK1, stronger effect = lower value",1.02 and 0.973
same,normalized growth,"locus YJL115W, strain asf1, stronger effect = lower value",0.978
same,normalized growth,"locus YJL129C, strain trk1, stronger effect = lower value",0.97
same,normalized growth,"locus YJL134W, strain LCB3, stronger effect = lower value",1.01
same,normalized growth,"locus YJL154C, strain vps35, stronger effect = lower value",0.982
same,normalized growth,"locus YJL164C, strain tpk1, stronger effect = lower value",0.973
same,normalized growth,"locus YJL166W, strain qcr8, stronger effect = lower value",0.997
same,normalized growth,"locus YJL168C, strain set2, stronger effect = lower value",1.01
same,normalized growth,"locus YJL187C, strain SWE1 (second series), stronger effect = lower value",0.998
same,normalized growth,"locus YJL187C, strain SWE1, stronger effect = lower value",0.983
same,normalized growth,"locus YJR043C, strain POL32, stronger effect = lower value",1.02
same,normalized growth,"locus YJR066W, strain TOR1, stronger effect = lower value",1
same,normalized growth,"locus YJR075W, strain HOC1, stronger effect = lower value",1.01
same,normalized growth,"locus YKL009W, strain mrt4, stronger effect = lower value",1.16 [resistant] (active)
same,normalized growth,"locus YKL068W, stronger effect = lower value",1.03
same,normalized growth,"locus YKL085W, strain MDH1 (second series), stronger effect = lower value",1.04
same,normalized growth,"locus YKL085W, strain MDH1, stronger effect = lower value",1.04
same,normalized growth,"locus YKL160W, strain elf1, stronger effect = lower value",0.972
same,normalized growth,"locus YKR001C, strain vps1, stronger effect = lower value",1.05
same,normalized growth,"locus YKR026C, strain gcn3, stronger effect = lower value",0.986
same,normalized growth,"locus YKR091W, strain srl3, stronger effect = lower value",0.982
same,normalized growth,"locus YLL001W, strain dnm1, stronger effect = lower value",0.988
same,normalized growth,"locus YLL026W, stronger effect = lower value",0.99
same,normalized growth,"locus YLL041C, strain sdh2, stronger effect = lower value",0.979
same,normalized growth,"locus YLR027C, strain aat2, stronger effect = lower value",0.979
same,normalized growth,"locus YLR039C, strain RIC1, stronger effect = lower value",1
same,normalized growth,"locus YLR058C, strain SHM2, stronger effect = lower value",1
same,normalized growth,"locus YLR102C, strain apc9, stronger effect = lower value",1.02
same,normalized growth,"locus YLR113W, strain HOG1, stronger effect = lower value",0.964
same,normalized growth,"locus YLR221C, strain rsa3, stronger effect = lower value",0.966
same,normalized growth,"locus YLR258W, strain gsy2, stronger effect = lower value",1
same,normalized growth,"locus YLR262C, strain YPT6 (second series), stronger effect = lower value",0.963
same,normalized growth,"locus YLR262C, strain YPT6, stronger effect = lower value",1.08
same,normalized growth,"locus YLR268W, strain sec22, stronger effect = lower value",1.03
same,normalized growth,"locus YLR320W, strain mms22, stronger effect = lower value",1.02
same,normalized growth,"locus YLR330W, strain CHS5, stronger effect = lower value",1.01
same,normalized growth,"locus YLR342W, strain FKS1 (second series), stronger effect = lower value",1.01
same,normalized growth,"locus YLR342W, strain FKS1, stronger effect = lower value",0.992
same,normalized growth,"locus YLR357W, strain rsc2, stronger effect = lower value",1.01
same,normalized growth,"locus YLR370C, strain arc18, stronger effect = lower value",0.976
same,normalized growth,"locus YLR371W, strain rom2, stronger effect = lower value",1.03
same,normalized growth,"locus YLR384C, strain iki3, stronger effect = lower value",0.987
same,normalized growth,"locus YLR418C, strain cdc73, stronger effect = lower value",1.03
same,normalized growth,"locus YML016C, strain PPZ1, stronger effect = lower value",1
same,normalized growth,"locus YML032C, strain rad52, stronger effect = lower value",1.03
same,normalized growth,"locus YML120C, strain ndi1, stronger effect = lower value",0.961
same,normalized growth,"locus YML124C, strain tub3, stronger effect = lower value",1.02
same,normalized growth,"locus YMR058W, strain fet3, stronger effect = lower value",0.971
same,normalized growth,"locus YMR078C, strain ctf18, stronger effect = lower value",1.04
same,normalized growth,"locus YMR125W, strain sto1, stronger effect = lower value",1.02
same,normalized growth,"locus YMR129W, stronger effect = lower value",0.988
same,normalized growth,"locus YMR205C, strain PFK2, stronger effect = lower value",1.02
same,normalized growth,"locus YMR223W, strain ubp8, stronger effect = lower value",1
same,normalized growth,"locus YMR231W, strain pep5, stronger effect = lower value",0.99
same,normalized growth,"locus YMR263W, strain SAP30, stronger effect = lower value",1
same,normalized growth,"locus YMR307W, strain GAS1, stronger effect = lower value",0.968
same,normalized growth,"locus YNL067W, strain RPL9B, stronger effect = lower value",0.999
same,normalized growth,"locus YNL071W, strain lat1, stronger effect = lower value",0.988
same,normalized growth,"locus YNL183C, strain NPR1, stronger effect = lower value",0.919
same,normalized growth,"locus YNL209W, strain ssb2, stronger effect = lower value",0.987
same,normalized growth,"locus YNL233W, strain BNI4, stronger effect = lower value",1.01
same,normalized growth,"locus YNL248C, strain rpa49, stronger effect = lower value",0.938
same,normalized growth,"locus YNL250W, strain rad50, stronger effect = lower value",1.01
same,normalized growth,"locus YNL271C, strain bni1, stronger effect = lower value",1.03
same,normalized growth,"locus YNL298W, strain CLA4, stronger effect = lower value",1.02
same,normalized growth,"locus YNL307C, strain MCK1, stronger effect = lower value",1.01
same,normalized growth,"locus YNL322C, strain KRE1 (second series), stronger effect = lower value",0.982
same,normalized growth,"locus YNL322C, strain KRE1, stronger effect = lower value",1.01
same,normalized growth,"locus YNR049C, strain mso1, stronger effect = lower value",0.981
same,normalized growth,"locus YNR052C, strain pop2, stronger effect = lower value",1.01
same,normalized growth,"locus YOL012C, strain htz1",0.856
same,normalized growth,"locus YOL147C, strain pex11, stronger effect = lower value",1.02
same,normalized growth,"locus YOR001W, strain rrp6, stronger effect = lower value",0.951
same,normalized growth,"locus YOR061W, strain CKA2, stronger effect = lower value",1.03
same,normalized growth,"locus YOR069W, strain VPS5, stronger effect = lower value",1.01
same,normalized growth,"locus YOR070C, strain gyp1, stronger effect = lower value",0.996
same,normalized growth,"locus YOR080W, strain dia2, stronger effect = lower value",0.986
same,normalized growth,"locus YOR083W, strain WHI5, stronger effect = lower value",0.94
same,normalized growth,"locus YOR106W, strain vam3, stronger effect = lower value",0.951
same,normalized growth,"locus YOR136W, strain idh2, stronger effect = lower value",1.02
same,normalized growth,"locus YOR144C, strain elg1, stronger effect = lower value",1.01
same,normalized growth,"locus YOR184W, strain ser1, stronger effect = lower value",1.07
same,normalized growth,"locus YOR231W, strain MKK1, stronger effect = lower value",1.03
same,normalized growth,"locus YOR265W, strain rbl2, stronger effect = lower value",0.985
same,normalized growth,"locus YOR270C, strain vph1, stronger effect = lower value",0.971
same,normalized growth,"locus YOR290C, strain snf2, stronger effect = lower value",1.01
same,normalized growth,"locus YOR316C, strain cot1, stronger effect = lower value",1.02
same,normalized growth,"locus YPL051W, strain arl3, stronger effect = lower value",0.969
same,normalized growth,"locus YPL055C, strain LGE1, stronger effect = lower value",0.995
same,normalized growth,"locus YPL078C, strain atp4, stronger effect = lower value",0.939
same,normalized growth,"locus YPL106C, strain sse1, stronger effect = lower value",0.949
same,normalized growth,"locus YPL240C, strain hsp82, stronger effect = lower value",0.982
same,normalized growth,"locus YPL241C, strain CIN2, stronger effect = lower value",1.01
same,normalized growth,"locus YPL256C, strain CLN2, stronger effect = lower value",1.06
same,normalized growth,"locus YPR119W, strain clb2, stronger effect = lower value",1.01
same,normalized growth,"locus YPR163C, strain tif3, stronger effect = lower value",1.02
same,normalized growth,"locus YPR167C, strain met16, stronger effect = lower value",1.02
same,normalized growth,"strain wtn01, stronger effect = lower value",1.04
